PNC assembly inh: blocks assembly of the perinucleolar compartment; activity change (PNC), negative = inhibition, % at 10 µM; 140,000 tested, 3.1% active; PC3M PTB-GFP, PNC prevalence imaging, 16 h; stronger effect = lower value;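 active = readout at or below -70, meaning at least 70% loss of cells showing the perinucleolar compartment, a nuclear body marking cancer cells; inconclusive = readout between -30 and a set limit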
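Read-out is percentage of cells bearing a perinucleolar compartment, from automated 20x imaging of fixed, Hoechst-stained PC3M PTB-GFP cells. Cells were seeded 4 h, then exposed 16 h to compound (23 nl of library stock) in duplicate plates.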
Tau fluor counter: counter-screen for tau fibril formation inhibitors | tau K18 P301L Alexa594 fluorescence, heparin fibrillization | Potency, µM (doses to about 57.7 µM) | 280,000 tested, 0.93% active; also: nearly all actives have a fitted effect of over 55% in size
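Human tau K18 P301L (15 uM unlabeled, 0.24 uM Alexa 594-labeled) in 100 mM sodium acetate pH 7 with 20 uM heparin, 6 hr at 37 C. ThT 30 uM added, 1 hr ambient; Alexa 594 FP and total fluorescence read at 555/632 nm.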
KDM4E inh: inhibitors of human JMJD2E histone demethylase; 230,000 tested, 1.6% active; B2RXH2; Potency, µM (titrated, usually from 57.1 µM), actives largely listed as inhibitors; JMJD2E catalytic domain, FDH-coupled NADH fluorescence (FDH is formaldehyde dehydrogenase); also: nearly all actives have a fitted effect of over 50% in size
Target sequence (B2RXH2 1-337 limits assumed): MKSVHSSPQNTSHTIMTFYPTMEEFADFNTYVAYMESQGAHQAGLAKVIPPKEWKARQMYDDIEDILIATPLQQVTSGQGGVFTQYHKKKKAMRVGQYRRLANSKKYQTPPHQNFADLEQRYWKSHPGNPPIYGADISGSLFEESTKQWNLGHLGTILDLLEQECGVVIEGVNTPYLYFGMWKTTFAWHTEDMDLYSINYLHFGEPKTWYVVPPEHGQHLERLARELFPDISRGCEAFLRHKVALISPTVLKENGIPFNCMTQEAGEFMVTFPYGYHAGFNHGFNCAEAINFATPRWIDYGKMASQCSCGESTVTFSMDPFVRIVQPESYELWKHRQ
Tau fibril FP: blocks human tau fibril formation measured by polarization; K18 P301L tau heparin fibrillization, Alexa594 FP, 6 h; AID 1468; 280,000 tested, 0.39% active; Potency, µM (top dose mostly 57.7 µM), actives largely listed as inhibitors; P10636; also: nearly all actives have a fitted effect of over 55% in size
Target sequence (P10636 561-689 P618L limits assumed): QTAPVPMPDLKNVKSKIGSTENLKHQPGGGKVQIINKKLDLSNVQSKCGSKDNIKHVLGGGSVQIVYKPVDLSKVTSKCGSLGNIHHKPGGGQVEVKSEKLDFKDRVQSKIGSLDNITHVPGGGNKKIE
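FP of Alexa 594-tau after heparin (20 uM) induction. Substrate: human K18 P301L, 15 uM unlabeled, 0.24 uM labeled. Buffer 100 mM sodium acetate pH 7. 6 hr, 37 C.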
Tau ThT inhib: tau fibrillization inhibition (ThT binding). P10636. recombinant tau K18 P301L, heparin-induced fibrillization, ThT fluorescence. Potency, µM (top dose mostly 57.4 µM), usual class: inhibitors. 270,000 tested, 2.1% active. AID 1460; also: nearly all actives have a fitted effect of over 55% in size
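Fibril formation assay: tau K18 P301L at 15 uM with trace Alexa 594 label, heparin inducer 20 uM, pH 7 sodium acetate buffer, 37 C for 6 hr; endpoint ThT signal.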
NPSR antagonist: neuropeptide S receptor (human) antagonism, cAMP; Potency, µM (top dose mostly 38.3 µM), most hits filed as inhibitors; CHO-NPSR cells, cAMP TR-FRET, antagonist mode; 220,000 tested, 1% active; also: nearly all actives have a fitted effect of over 50% in size
Hits are given with their value; i = inactive; ? = inconclusive; nt = no result given; [ ] = remark or other dose. This is a sample that favours compounds with a hit; in the whole collection about 5.1% have one here. Unless noted, calls follow the shape of the dose curve; as a rule, active = well fitted curve in the direction sought with a large enough effect; inconclusive = small, poorly fitted or top-dose-only effect, or another doubt; inactive = no such curve, though single readings can be large; an effect the other way counts as inactive or inconclusive.

SMILES	PNC assembly inh	Tau fluor counter	KDM4E inh	Tau fibril FP	Tau ThT inhib	NPSR antagonist
COc1ccc(N=C2SCC(c3ccc(C)cc3)=NN2CCO)cc1	nt	?	i	i	?	i
COc1ccc2ccccc2c1C1CC(=O)N2CN(C)CSC2=C1C#N (stereo not given)	i	i	?	22µM	22µM	i
O=C(Cn1cnc([N+](=O)[O-])c1)Nc1cc(Oc2ccc(Cl)cc2Cl)cc([N+](=O)[O-])c1	i	4.47µM[quencher]	i	?	?	i
COc1ccc(CCNC(=O)C2CCCN(c3nc4c(C)cc(C)cc4s3)C2)cc1OC (stereo not given)	nt	i	nt	i	?	nt
CCCC(=O)O[C@]1(C(=O)COC(C)=O)CC[C@H]2[C@@H]3C[C@H](F)C4=CC(=O)C=C[C@]4(C)[C@@]3(F)[C@@H](O)C[C@@]21C	i	i	i	i	i	2.51µM
CCOc1ccc(NS(=O)(=O)c2ccc3[nH]cc(C(=O)NCCc4ccccc4)c(=O)c3c2)cc1	nt	i	nt	?	i	nt
CSc1nsc(/C=C/Nc2ccc(O)cc2C)c1C#N	nt	?	13µM	25µM	16µM	i
COc1ccc(-c2[nH]c3ccccc3c2SCCNC(=O)c2ccccc2)cc1	?	i	i	i	i	i
O=c1oc2ccccc2c(O)c1Cc1cc(Cl)c2cccnc2c1O	nt	?	5.01µM	?	14.1µM	i
O=C(CSc1nnc(-c2ccco2)c(-c2ccco2)n1)Nc1ccccc1	i	?	16µM	?	7.9µM	i
N/C(=N\OC(=O)COc1ccc([N+](=O)[O-])cc1)c1ccncc1	nt	i	i	i	i	i
C/C(=C\C(=S)Nc1ccccc1)Nc1cccc2ccccc12	?	i	?	i	?	i
O=C(O)CCCCCN1C(=O)/C(=C\c2ccncc2)SC1=S	-90	i	?	i	?	i
Oc1sc(C=Nc2ccccc2)c2ccccc12	i	14.1µM[quencher]	i	i	?	i
COc1ccc(N=C2SCC(c3ccc([N+](=O)[O-])cc3)=NN2CCO)cc1	nt	?	i	i	11µM	i
NN1C(=O)/C(=C\c2ccco2)SC1=S	nt	?	?	?	32µM	i
Cc1ccc(C)c(Nc2nnc(-n3nc(C)cc3C)c3ccccc23)c1	nt	i	nt	i	i	nt
COc1cc(N2CCCC2)ccc1[N+](=O)[O-]	i	i	i	i	i	i
COc1cc(O)c2c(c1)C(=O)c1cc(C)cc(O)c1C2=O	nt	i	?	i	?	nt
CCOC(=O)COc1ccc([N+](=O)[O-])cc1-c1ccnc2cc(-c3ccc(Cl)cc3)nn12	nt	?	nt	i	?	nt
CCOC(=O)c1c(C)[nH]c(C)c1S(=O)(=O)N1CCC(C(=O)Nc2ccc(OCC)cc2)CC1	nt	i	nt	i	i	nt
C/C(=C\C(=S)Nc1ccccc1)Nc1ccc2ccccc2c1	i	?	?	?	12.6µM	i
N/N=C(\Cc1cscn1)c1ccc(O)cc1O	nt	i	i	i	?	i
Cc1cc(/C=C2\SC(=S)NC2=O)cc(C)c1O	nt	i	i	i	?	i
Oc1ccc(CNc2ccccc2)c2cccnc12	i	i	8.91µM	i	?	i
SMILES	PNC assembly inh	Tau fluor counter	KDM4E inh	Tau fibril FP	Tau ThT inhib	NPSR antagonist
COc1ccccc1CC(=O)Nc1ccc2nc(N3CCC(C)CC3)cc(C)c2c1	nt	?	nt	i	i	nt
CCOc1cc(/C=C2/SC(=S)NC2=O)ccc1OC(=O)c1ccco1	nt	i	i	?	13µM	i
CCOC(=O)N1CCN(c2c(NCCc3ccccc3)c(=O)c2=O)CC1	i	i	i	i	i	i
CCOC(=O)c1c(Oc2ccc(OC)cc2)nnc(-c2ccccc2)c1-c1ccccc1	nt	i	nt	i	i	nt
COc1ccc(-c2[nH]c(-c3cccc(OC)c3)nc2SCC(=O)NCc2ccco2)cc1	?	14.1µM[quencher]	?	?	?	i
COc1ccc(NS(=O)(=O)c2ccc3[nH]c(=O)ccc3c2)cc1OC	nt	8.9µM[quencher]	nt	i	?	nt
CCn1c(SCc2ccccc2F)nc(=O)c2c(C(=O)OC)cc(C3CC3)nc21	nt	i	nt	i	?	nt
Cc1cccc(NC(=O)CN2C(=O)C(c3ccccc3)=NC23CCC(C)CC3)c1 (stereo not given)	nt	i	nt	?	i	nt
COc1ccc(Nc2sc(C(=O)c3ccccc3)c(N)c2C(=O)Nc2cc(C)ccc2C)c(OC)c1	nt	?	nt	i	?	nt
O=C(Nc1ccc(F)c(Cl)c1)Nc1csc2ccccc12	nt	7.9µM[quencher]	i	?	nt	?
CCOC(=O)c1c(NC(=O)c2c(-c3ccccc3)noc2C)sc(C)c1-c1ccccc1	-103.1	i	?	i	i	i
Cc1cc(Cl)c(OCCN2C(=O)NC(C)(C)C2=O)c(Br)c1	i	i	i	i	i	i
Cc1ccccc1NC(=O)Nc1ccc2nc(N3CCN(C)CC3)cc(C)c2c1	nt	14µM[quencher]	nt	?	?	nt
Cc1ccc(NS(=O)(=O)c2ccc3nc(-c4ccccc4)[nH]c3c2)cc1Cl	nt	?	nt	10µM	?	nt
CC1=NN(Cc2ccccc2)C(=O)/C1=C\c1ccc(N(C)C)cc1	i	i	i	i	20µM	i
COc1cc(Br)ccc1C1C(C(=O)Nc2ccc(C)cc2C)=C(C)Nc2nnnn21 (stereo not given)	nt	i	nt	i	i	nt
COc1ccc(CN2C(=O)c3cccnc3C2Nc2ccc(OC)c(Cl)c2)cc1 (stereo not given)	i	i	i	i	i	i
CCN(CC)c1cc(C)c2cc(NC(=O)c3ccccc3Cl)ccc2n1	nt	?	nt	i	?	nt
Cc1ccsc1/C=N/N=C1\C(=O)Nc2ccccc21	i	?	i	i	14µM	i
CC(=O)C1=C(C)NC(SCSc2ccccc2)=C(C#N)C1c1cccnc1 (stereo not given)	-86	i	?	i	i	i
COc1cc(CNc2ccc3[nH]c(=O)[nH]c3c2)ccc1OCC(=O)NC(C)(C)C	?	?	?	?	14µM	?
CC(=O)Nc1ccc(NC(=O)CNS(=O)(=O)c2ccc(C)cc2)cc1	i	i	i	i	i	i
CCOc1cc(/C=N/NC(=O)c2cccs2)cc([N+](=O)[O-])c1O	nt	?	i	i	10µM	i
COC(=O)C1CCN(C2=C(NS(=O)(=O)c3ccc(Cl)cc3)C(=O)c3ccccc3C2=O)CC1	nt	?	i	i	14µM	i
COc1ccc2oc(=O)c(-c3nc(C)cs3)cc2c1	i	i	?	i	?	i
CN(Cc1ccco1)c1cc(-c2ccccc2Cl)ncn1	nt	i	i	?	?	nt
CCn1c(CN2CCCCC2)nc2cc(NC(=O)COc3ccc([N+](=O)[O-])cc3)ccc21	nt	i	nt	i	i	nt

Source: PubChem BioAssay
